# Laboratory results taken from PubChem BioAssay.
# A number with no mark means an inactive call. Entries that show only a call come without a potency. For some assays here: Potency and affinity values are given separately. Activity calls are given as the source filed them. Unless noted, the rule behind the calls is not given here.
# How the values were obtained:
# [1] = antimalarial activity against Dd2 strain (AID 2302;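 active = growth inhibition above 50% at the single 2 µM test dose, taken to imply half-maximal potency below 2 µM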); conditions: P. falciparum Dd2 in RBCs, LDH growth readout, 72 h; at 2 µM; hits give high values
# [2] = human hepatoma cell viability loss – ATP luminescence, cytotoxicity control for P. falciparum antimalarial project, primary screen (AID 2303;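 active = inhibition above 50%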); conditions: HepG2 viability, 24-48 h, at 10 µM, hits give high values
# [3] = target: L-lactate dehydrogenase (Plasmodium falciparum (isolate CDC / Honduras)) (UniProt Q27743); assay: PfLDH activity inhibition – cell lysate, 3D7 strain, counter-screen for P. falciparum growth inhibition project (AID 2304); conditions: P. falciparum 3D7 crude extract, LDH APAD/NBT absorbance; at 2 µM; hits give high values
# [4] = inhibition of 3D7 malaria parasite growth – strain 3D7 (AID 2306); conditions: P. falciparum 3D7 erythrocytic growth, LDH absorbance, 72 h; at 2 µM; hits give high values
# [5] = target: Calcium-dependent protein kinase 1 (Plasmodium falciparum (isolate 3D7)) (UniProt P62344); assay: PfCDPK1 kinase inhibitors, biochemical, TCAMS library (AID 1159585; cut-off not given, nearly all actives have IC50 up to about 0.98 µM;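 note: inhibitors leave more ATP so luminescence rises with inhibition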); conditions: recombinant PfCDPK1, Kinase-Glo ATP depletion luminescence
# [6] = target: Plasmodium falciparum protein kinase 6 (PK6, PF3D7_1337100) (UniProt Q8IDW1); assay: PfPK6 kinase inhibitors, biochemical, TCAMS library (AID 1159586); conditions: recombinant PfPK6, Kinase-Glo ATP depletion luminescence
# [7] = target: Protein kinase 7 (PK7), Plasmodium falciparum 3D7 (PF3D7_0213400) (UniProt Q7YTF7); assay: inhibition of Plasmodium PK7 catalytic activity – biochemical, TCAMS antimalarial set, Kinase-Glo luminescence (AID 1159587); conditions: recombinant PfPK7, Kinase-Glo ATP depletion luminescence
# [8] = target: Calcium-dependent protein kinase 4 (Plasmodium falciparum (isolate 3D7)) (UniProt Q8IBS5); assay: PfCDPK4 kinase inhibitors, biochemical, TCAMS library (AID 1159588; cut-off not given, nearly all actives have IC50 up to about 0.91 µM); conditions: recombinant PfCDPK4, Kinase-Glo ATP depletion luminescence
# Chain of Calcium-dependent protein kinase 4 (Plasmodium falciparum (isolate 3D7)) (Q8IBS5 whole entry, looked up): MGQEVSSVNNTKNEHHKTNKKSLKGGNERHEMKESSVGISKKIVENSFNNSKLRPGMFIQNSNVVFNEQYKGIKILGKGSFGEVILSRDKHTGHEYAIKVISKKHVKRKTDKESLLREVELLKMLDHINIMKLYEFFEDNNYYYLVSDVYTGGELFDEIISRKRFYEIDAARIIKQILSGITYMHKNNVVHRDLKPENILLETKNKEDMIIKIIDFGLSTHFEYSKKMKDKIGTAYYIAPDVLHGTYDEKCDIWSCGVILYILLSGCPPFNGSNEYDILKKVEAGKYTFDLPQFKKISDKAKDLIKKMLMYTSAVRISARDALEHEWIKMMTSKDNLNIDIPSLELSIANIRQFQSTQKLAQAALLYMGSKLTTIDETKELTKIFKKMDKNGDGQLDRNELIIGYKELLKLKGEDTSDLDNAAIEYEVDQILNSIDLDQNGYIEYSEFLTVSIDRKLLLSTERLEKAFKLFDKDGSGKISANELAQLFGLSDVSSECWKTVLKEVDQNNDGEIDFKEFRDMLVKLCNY
# Chain of Plasmodium falciparum protein kinase 6 (PK6, PF3D7_1337100) (Q8IDW1 1-305): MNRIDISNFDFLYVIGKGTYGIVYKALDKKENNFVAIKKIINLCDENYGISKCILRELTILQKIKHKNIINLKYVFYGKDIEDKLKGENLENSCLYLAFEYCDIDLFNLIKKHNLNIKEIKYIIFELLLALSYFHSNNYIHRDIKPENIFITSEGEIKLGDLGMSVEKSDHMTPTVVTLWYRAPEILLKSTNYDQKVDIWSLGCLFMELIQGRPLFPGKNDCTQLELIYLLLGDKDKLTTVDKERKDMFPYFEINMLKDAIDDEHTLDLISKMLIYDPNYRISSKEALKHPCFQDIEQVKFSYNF
# Chain of L-lactate dehydrogenase (Plasmodium falciparum (isolate CDC / Honduras)) (Q27743 whole entry, looked up): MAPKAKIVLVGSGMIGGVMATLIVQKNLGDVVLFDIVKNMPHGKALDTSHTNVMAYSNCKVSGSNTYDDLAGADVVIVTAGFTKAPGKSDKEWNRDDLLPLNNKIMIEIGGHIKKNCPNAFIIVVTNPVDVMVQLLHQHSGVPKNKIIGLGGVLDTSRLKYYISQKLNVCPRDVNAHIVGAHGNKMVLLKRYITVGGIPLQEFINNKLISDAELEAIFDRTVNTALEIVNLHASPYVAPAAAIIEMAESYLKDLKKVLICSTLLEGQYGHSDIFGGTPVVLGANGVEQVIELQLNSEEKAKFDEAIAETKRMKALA
# Chain of Protein kinase 7 (PK7), Plasmodium falciparum 3D7 (PF3D7_0213400) (Q7YTF7 1-343): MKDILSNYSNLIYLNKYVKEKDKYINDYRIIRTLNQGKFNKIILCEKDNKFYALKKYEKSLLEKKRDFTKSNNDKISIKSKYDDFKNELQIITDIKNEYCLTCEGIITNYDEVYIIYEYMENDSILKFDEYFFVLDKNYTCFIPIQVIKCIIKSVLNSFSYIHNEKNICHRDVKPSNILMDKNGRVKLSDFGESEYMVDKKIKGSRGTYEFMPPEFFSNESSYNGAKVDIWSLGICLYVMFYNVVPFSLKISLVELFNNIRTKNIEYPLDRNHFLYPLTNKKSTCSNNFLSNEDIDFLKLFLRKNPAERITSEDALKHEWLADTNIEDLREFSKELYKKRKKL
# Chain of Calcium-dependent protein kinase 1 (Plasmodium falciparum (isolate 3D7)) (P62344 whole entry, looked up): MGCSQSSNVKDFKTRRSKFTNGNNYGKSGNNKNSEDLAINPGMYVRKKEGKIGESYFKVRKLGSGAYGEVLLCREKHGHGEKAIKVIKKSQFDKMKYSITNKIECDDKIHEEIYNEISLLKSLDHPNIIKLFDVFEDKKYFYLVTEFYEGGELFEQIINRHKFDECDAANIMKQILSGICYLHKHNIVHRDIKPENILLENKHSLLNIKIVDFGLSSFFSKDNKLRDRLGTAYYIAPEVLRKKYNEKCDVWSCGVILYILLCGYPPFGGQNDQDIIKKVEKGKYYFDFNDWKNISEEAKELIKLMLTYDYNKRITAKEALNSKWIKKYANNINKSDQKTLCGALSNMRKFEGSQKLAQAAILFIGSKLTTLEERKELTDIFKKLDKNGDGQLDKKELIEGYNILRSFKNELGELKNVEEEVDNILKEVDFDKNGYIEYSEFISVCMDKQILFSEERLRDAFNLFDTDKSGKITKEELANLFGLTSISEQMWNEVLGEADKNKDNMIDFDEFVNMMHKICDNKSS
Compound,growth inhibition [1],inhibition [2],inhibition [3],growth inhibition [4],outcome [5],outcome [6],outcome [7],outcome [8]
CN(C)c1ccc(-c2csc(C(=O)NC3CCN(CCC(C)(C)C)C3)c2)cc1 (stereo not given),36%,20%,2%,95% (active),inactive,inactive,inactive,inactive
CCCN(CCC)C(=O)c1cc(C(=O)N[C@@H](Cc2ccccc2)[C@H](O)CNC(C)(C)c2cccc(C(F)(F)F)c2)cc(N2CCCCS2(=O)=O)c1,98% (active),19%,-4%,99% (active),inactive,inactive,inactive,inactive
Cn1cncc1CCCN(Cc1ccc(-c2ccc(C(F)(F)F)cc2)cc1)C(=O)Cn1c(CCc2cccc(F)c2F)cc(=O)c2cccnc21,59% (active),17%,-2%,85% (active),inactive,inactive,inactive,inactive
Nc1nc(N)c2cc(C(F)(F)F)ccc2n1,1%,8%,-3%,80% (active),inactive,inactive,inactive,inactive
CCCCCC(C)c1cc(O)c2c(c1)OC(C)(C)C=C2C1=CCN(Cc2ccccc2)CC1 (stereo not given),96% (active),13%,-5%,96% (active),inactive,inactive,inactive,inactive
CC(=O)c1ccc(NC(=O)Nc2ccc(N(C)c3ccnc(NC4CC4)n3)cc2)cc1,60% (active),59% (active),1%,100% (active),inactive,inactive,inactive,inactive
CSc1ccc2ccccc2c1CCNCCCCNCCc1c(SC)ccc2ccccc12,60% (active),99% (active),3%,101% (active),inactive,inactive,inactive,inactive
O=C(Nc1ccc(-c2cccc(-c3nc4ccc(F)cc4[nH]3)c2)cc1)Nc1ccc(Cl)c(Cl)c1,24%,68% (active),3%,99% (active),inactive,inactive,inactive,inactive
Cc1cc(SC(C)(C)C)cc2c(Cl)c(C(N)=O)cnc12,98% (active),83% (active),0%,98% (active),inactive,inactive,inactive,inactive
Cc1cc(N[C@@H](Cc2ccccc2)C(=O)NCCOc2ccccc2)nc(NCCOc2ccccc2)n1,24%,-1%,-4%,98% (active),inactive,inactive,inactive,inactive
CSC1=NC2(CC(c3cccc(C)c3)c3cc(Cl)c(O)cc3O2)CC(C)(C)N1 (stereo not given),73% (active),0%,4%,100% (active),inactive,inactive,inactive,inactive
CCOC(=O)c1ccc(-c2cnc(N)c(-c3nc4c(C)cccc4[nH]3)c2)cc1,79% (active),43%,-4%,102% (active),inactive,inactive,inactive,inactive
Cc1cc(NC(=O)NCCN2CCC(NS(=O)(=O)c3ccccc3F)CC2)c2ccccc2n1,44%,0%,-4%,81% (active),inactive,inactive,inactive,inactive
Cc1cc(N[C@@H](Cc2ccccc2)C(=O)NCCCOC(C)C)nc(NCC2CCCCC2)n1,25%,17%,-4%,94% (active),inactive,inactive,inactive,inactive
N#Cc1cccc(CN(Cc2ccc(Cl)c(Cl)c2)S(=O)(=O)c2cccc([N+](=O)[O-])c2)c1,73% (active),3%,-8%,100% (active),inactive,inactive,inactive,inactive
Cc1cc2nc(-c3ccc(/C=C/C(=O)NC4CCN(Cc5ccccc5)CC4)cc3)[nH]c2cc1C,89% (active),18%,-2%,98% (active),inactive,inactive,inactive,inactive
c1ccc(CN2CCCN(c3ccc4c(c3)CCN(Cc3ccc(-c5ncc[nH]5)cc3)CC4)CC2)cc1,73% (active),6%,2%,100% (active),inactive,inactive,inactive,inactive
Fc1ccc2nc(-c3ccc(-c4cccc(CN5CCCCC5)c4)cc3)[nH]c2c1,101% (active),10%,-6%,100% (active),inactive,inactive,inactive,inactive
Cn1cnc(CCNC(=O)c2ccc(-c3cccc(-c4nc5ccc(F)cc5[nH]4)c3)cc2)c1,24%,23%,-5%,100% (active),inactive,inactive,inactive,inactive
COc1ccc(C(F)(F)F)cc1N1CCN(CCCCNC(=O)c2ccc(NC(=O)c3ccc(Cl)cc3)cc2)CC1,1%,12%,8%,94% (active),inactive,inactive,inactive,inactive

Compound,growth inhibition [1],inhibition [2],inhibition [3],growth inhibition [4],outcome [5],outcome [6],outcome [7],outcome [8]
Cc1cnc2ccc(NS(=O)(=O)c3ccc4c(Cl)cccc4c3)cc2c1N1CCNCC1,3%,24%,1%,101% (active),inactive,inactive,inactive,inactive
CCCCCCCN1CC[C@H](NC(=O)Nc2ccnc3ccc(OC)cc23)[C@H](CO)C1,69% (active),23%,-3%,94% (active),inactive,inactive,inactive,inactive
COc1ccc2nc(-c3ccccc3)cc(NN=Cc3ccc([N+](=O)[O-])cc3)c2c1,100% (active),89% (active),7%,102% (active),inactive,inactive,inactive,inactive
Cc1ccc2cc(NCCCCCCCCON3C(N)=NC(N)=NC34CCCCC4)ccc2n1,80% (active),15%,3%,92% (active),inactive,inactive,inactive,inactive
COc1cc2nc(N3CCC(CNC(=O)c4ccc(-c5ccc(C#N)cc5C)cc4)CC3)nc(N)c2cc1OC,99% (active),28%,-4%,101% (active),inactive,inactive,inactive,inactive
CCN(CC)CCN(Cc1ccc(-c2ccc(C(F)(F)F)cc2)cc1)C(=O)Cn1c(CCc2cccc(F)c2F)nc(=O)c2ccc(F)cc21,41%,14%,3%,98% (active),inactive,inactive,inactive,inactive
CC(Nc1cc(-c2ccccn2)nc(-c2ccccn2)n1)c1ccccc1 (stereo not given),98% (active),61% (active),-3%,85% (active),inactive,inactive,inactive,inactive
S=C(NN=Cc1ccccn1)Nc1ccc2c(c1)OCCO2,33%,55% (active),6%,82% (active),inactive,inactive,inactive,inactive
N#Cc1ccc2c(c1)CN(C1CCC(NC(=O)C3=Cc4cc(Cl)ccc4OC3)CC1)CCC2 (stereo not given),8%,-5%,2%,93% (active),inactive,inactive,inactive,inactive
CC(C)Cc1ccc(N2CCN(CCCCNC(=O)c3ccc(NC(=O)c4cc(C(F)(F)F)cc(C(F)(F)F)c4)cc3)CC2)cc1,100% (active),15%,-3%,100% (active),inactive,inactive,inactive,inactive
COCCCNC(=O)C1CCN(C(c2ccc(Cl)cc2)c2ccc(Cl)cc2)CC1,63% (active),5%,0%,91% (active),inactive,inactive,inactive,inactive
COc1ccc(CNCCc2cccs2)cc1-c1cccc(S(=O)(=O)NCCN2CCCC2)c1,41%,56% (active),-1%,98% (active),inactive,inactive,inactive,inactive
O=C(C=Cc1ccc(Cl)c(Cl)c1)NCCCCCN1CCCC(CCCNC(=O)[C@@H]2C[C@H]2c2ccccc2)C1 (stereo not given in full),5%,48%,-1%,85% (active),inactive,inactive,inactive,inactive
Cc1noc(C)c1-c1ccc(C(=C2CCCCCC2)c2ccc(O)cc2)cc1,96% (active),-7%,7%,100% (active),inactive,inactive,inactive,inactive
Cc1cc(=O)[nH]c2cc(Nc3ccnc(Nc4cccc(C(N)=O)c4)n3)ccc12,98% (active),27%,-4%,99% (active),inactive,inactive,inactive,inactive
CC(C)CNCc1ccc(-c2ccc(CN(C(=O)NCCc3ccccc3)C3CCN(Cc4ccccc4)CC3)cc2)cc1,62% (active),37%,-3%,98% (active),inactive,inactive,inactive,inactive
COc1ccc(Oc2ccc(Nc3ccnc4ccc(C(F)(F)F)cc34)cc2)cc1OC,17%,-2%,2%,90% (active),inactive,inactive,inactive,inactive
Cc1noc(C)c1-c1cccc(CNCc2ccc(-c3ccc(-c4nc5ccc(F)cc5[nH]4)cc3)cc2)c1,92% (active),23%,4%,102% (active),inactive,inactive,inactive,inactive
CCS[C@@H]1O[C@H](COC(=O)c2ccccc2)[C@H](OC(=O)c2ccccc2)[C@H](OC(=O)c2ccccc2)[C@H]1OC(=O)c1ccccc1,52% (active),4%,5%,98% (active),inactive,inactive,inactive,inactive
COc1cc2nc(N3CCC(CNC(=O)c4ccc(-c5ccc(O)cc5)cc4)CC3)nc(N)c2cc1OC,78% (active),34%,-2%,102% (active),inactive,inactive,inactive,inactive
